# Test results from PMC7862700, “An all-to-all approach to the identification of sequence-specific readers for epigenetic DNA modifications on cytosine”.
# Columns and labels:
# Assay in all cases: DAPPL (digital affinity profiling via proximity ligation, sequencing); 10 mM Tris-HCl pH 7.5, 50 mM NaCl, 1 mM DTT, 4% glycerol, room temperature, 30 min; GST-TFs on glutathione beads, 16-mer random dsDNA library, 0.1% formaldehyde crosslink after washing; high values mean tight binding
# [1] = biological target: T1, FLI1 (Homo sapiens, UniProt Q01543 1-452); conditions: protein: recombinant; tags: N-terminal GST; dsDNA, one strand shown
# T1 sequence: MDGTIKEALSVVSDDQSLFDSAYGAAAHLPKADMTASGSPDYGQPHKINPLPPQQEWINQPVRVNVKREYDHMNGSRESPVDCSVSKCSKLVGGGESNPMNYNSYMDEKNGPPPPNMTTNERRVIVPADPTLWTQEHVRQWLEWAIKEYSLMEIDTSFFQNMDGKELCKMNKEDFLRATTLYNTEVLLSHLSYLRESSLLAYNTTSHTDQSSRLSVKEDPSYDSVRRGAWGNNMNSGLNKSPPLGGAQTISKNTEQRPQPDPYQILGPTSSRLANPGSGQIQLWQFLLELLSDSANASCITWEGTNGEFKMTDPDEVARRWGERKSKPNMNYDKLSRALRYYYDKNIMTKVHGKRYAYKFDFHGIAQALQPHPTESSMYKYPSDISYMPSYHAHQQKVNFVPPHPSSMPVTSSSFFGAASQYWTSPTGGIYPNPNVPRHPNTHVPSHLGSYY
# Method in brief: (§1)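 Human transcription factors were made in yeast as GST fusions, captured on glutathione beads and barcoded with DNA. With a tag-only sample included, the pool was incubated with 200 nmole of a random double-stranded 16-mer DNA library in Tris/NaCl/DTT/glycerol buffer at room temperature for 30 min, then crosslinked with 0.1% formaldehyde after washing, ligated by proximity, amplified and sequenced. For binding signal, each hexamer's read frequency for a factor is divided by its frequency for the tag-only sample.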
# [2] = biological target: ELF1 (Homo sapiens, UniProt P32519 1-619); conditions: protein: recombinant; tags: N-terminal GST; dsDNA, one strand shown
# Sequence of ELF1 (P32519 whole entry): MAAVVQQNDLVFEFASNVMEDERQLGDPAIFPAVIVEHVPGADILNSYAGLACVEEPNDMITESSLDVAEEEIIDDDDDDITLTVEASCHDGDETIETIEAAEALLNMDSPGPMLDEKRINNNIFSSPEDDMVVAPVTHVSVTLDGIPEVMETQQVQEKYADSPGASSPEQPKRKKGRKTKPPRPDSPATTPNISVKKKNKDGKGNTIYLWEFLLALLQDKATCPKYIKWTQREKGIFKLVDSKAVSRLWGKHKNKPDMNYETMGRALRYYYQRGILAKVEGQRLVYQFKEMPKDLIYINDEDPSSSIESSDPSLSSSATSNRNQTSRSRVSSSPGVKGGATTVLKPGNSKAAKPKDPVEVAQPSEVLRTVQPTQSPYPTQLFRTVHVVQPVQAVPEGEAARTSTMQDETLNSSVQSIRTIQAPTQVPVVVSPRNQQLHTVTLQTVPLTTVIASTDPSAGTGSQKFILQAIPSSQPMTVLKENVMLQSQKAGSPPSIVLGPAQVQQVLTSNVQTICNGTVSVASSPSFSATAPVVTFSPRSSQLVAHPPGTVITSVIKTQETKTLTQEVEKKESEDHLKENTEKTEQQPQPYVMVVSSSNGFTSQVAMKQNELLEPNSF
# Method in brief: as §1
# [3] = biological target: T2, ELK3 (Homo sapiens, UniProt P41970 1-407); conditions: protein: recombinant; tags: N-terminal GST; dsDNA, one strand shown
# T2 sequence: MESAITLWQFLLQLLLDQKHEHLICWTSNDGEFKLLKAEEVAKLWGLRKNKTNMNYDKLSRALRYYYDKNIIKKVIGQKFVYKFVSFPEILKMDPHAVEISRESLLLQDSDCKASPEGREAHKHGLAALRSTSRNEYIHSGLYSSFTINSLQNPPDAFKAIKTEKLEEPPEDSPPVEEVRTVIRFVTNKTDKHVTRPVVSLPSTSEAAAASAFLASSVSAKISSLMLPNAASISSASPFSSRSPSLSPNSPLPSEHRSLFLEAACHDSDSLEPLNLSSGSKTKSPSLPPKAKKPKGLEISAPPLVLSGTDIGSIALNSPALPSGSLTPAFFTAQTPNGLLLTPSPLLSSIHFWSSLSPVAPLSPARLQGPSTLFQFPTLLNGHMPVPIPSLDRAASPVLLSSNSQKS
# Method in brief: as §1
# [4] = biological target: T3, ETV2 (Homo sapiens, UniProt O00321 1-342); conditions: protein: recombinant; tags: N-terminal GST; dsDNA, one strand shown
# T3 sequence: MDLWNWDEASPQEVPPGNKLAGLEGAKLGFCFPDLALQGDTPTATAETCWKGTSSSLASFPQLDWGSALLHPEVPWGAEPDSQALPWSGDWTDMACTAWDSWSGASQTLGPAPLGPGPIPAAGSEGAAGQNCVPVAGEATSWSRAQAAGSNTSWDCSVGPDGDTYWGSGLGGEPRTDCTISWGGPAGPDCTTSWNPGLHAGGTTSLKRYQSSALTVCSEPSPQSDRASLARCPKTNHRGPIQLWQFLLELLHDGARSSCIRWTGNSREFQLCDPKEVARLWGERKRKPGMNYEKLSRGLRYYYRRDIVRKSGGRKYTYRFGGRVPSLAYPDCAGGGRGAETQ
# Method in brief: as §1
# [5] = biological target: HSF1 (Homo sapiens, UniProt Q00613 1-529); conditions: protein: recombinant; tags: N-terminal GST; chain copies: 3; dsDNA, one strand shown
# Sequence of HSF1 (Q00613 whole entry): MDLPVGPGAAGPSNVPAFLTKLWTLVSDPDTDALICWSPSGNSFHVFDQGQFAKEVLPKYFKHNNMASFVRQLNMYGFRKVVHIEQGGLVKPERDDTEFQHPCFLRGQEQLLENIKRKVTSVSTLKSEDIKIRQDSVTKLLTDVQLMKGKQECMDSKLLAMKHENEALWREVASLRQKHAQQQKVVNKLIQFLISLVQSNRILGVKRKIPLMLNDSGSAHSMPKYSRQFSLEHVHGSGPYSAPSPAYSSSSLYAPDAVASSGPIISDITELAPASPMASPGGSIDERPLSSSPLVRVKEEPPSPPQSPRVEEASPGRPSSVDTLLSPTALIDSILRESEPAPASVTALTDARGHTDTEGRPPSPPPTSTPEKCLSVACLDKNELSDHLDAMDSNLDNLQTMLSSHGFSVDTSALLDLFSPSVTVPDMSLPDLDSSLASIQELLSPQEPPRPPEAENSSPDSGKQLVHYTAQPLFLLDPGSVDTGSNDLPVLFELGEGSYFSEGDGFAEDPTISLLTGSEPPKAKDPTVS
# Method in brief: as §1
# [6] = biological target: T4, ELK1 (Homo sapiens, UniProt P19419 1-428); conditions: protein: recombinant; tags: N-terminal GST; dsDNA, one strand shown
# T4 sequence: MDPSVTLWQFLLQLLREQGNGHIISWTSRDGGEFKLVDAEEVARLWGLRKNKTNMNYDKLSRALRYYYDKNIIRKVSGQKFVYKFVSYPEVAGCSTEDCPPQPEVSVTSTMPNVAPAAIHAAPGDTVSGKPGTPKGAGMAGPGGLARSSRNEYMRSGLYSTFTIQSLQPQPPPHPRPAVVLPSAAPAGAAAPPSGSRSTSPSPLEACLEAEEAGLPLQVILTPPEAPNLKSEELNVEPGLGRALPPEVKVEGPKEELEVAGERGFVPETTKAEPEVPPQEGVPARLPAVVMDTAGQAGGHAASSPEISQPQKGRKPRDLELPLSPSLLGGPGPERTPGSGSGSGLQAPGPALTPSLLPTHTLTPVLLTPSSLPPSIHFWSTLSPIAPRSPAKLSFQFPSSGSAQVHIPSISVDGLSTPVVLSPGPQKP
# Method in brief: as §1
# [7] = biological target: T5, GABPA (Homo sapiens, UniProt Q06546 1-454); conditions: protein: recombinant; tags: N-terminal GST; dsDNA, one strand shown
# T5 sequence: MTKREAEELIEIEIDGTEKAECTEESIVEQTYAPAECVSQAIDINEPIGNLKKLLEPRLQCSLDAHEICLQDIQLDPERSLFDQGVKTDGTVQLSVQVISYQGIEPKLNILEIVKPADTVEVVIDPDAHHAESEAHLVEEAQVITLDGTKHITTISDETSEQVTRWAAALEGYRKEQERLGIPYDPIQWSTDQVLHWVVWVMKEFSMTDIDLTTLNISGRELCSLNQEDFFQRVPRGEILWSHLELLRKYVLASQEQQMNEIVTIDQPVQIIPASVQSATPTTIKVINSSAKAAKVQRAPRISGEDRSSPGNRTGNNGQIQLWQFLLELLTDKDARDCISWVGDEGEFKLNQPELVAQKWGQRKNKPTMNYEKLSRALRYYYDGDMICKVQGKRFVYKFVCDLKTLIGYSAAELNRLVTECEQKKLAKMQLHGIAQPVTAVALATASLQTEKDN
# Method in brief: as §1
# [8] = biological target: T6, EHF (Homo sapiens, UniProt Q9NZC4 1-300); conditions: protein: recombinant; tags: N-terminal GST; dsDNA, one strand shown
# T6 sequence: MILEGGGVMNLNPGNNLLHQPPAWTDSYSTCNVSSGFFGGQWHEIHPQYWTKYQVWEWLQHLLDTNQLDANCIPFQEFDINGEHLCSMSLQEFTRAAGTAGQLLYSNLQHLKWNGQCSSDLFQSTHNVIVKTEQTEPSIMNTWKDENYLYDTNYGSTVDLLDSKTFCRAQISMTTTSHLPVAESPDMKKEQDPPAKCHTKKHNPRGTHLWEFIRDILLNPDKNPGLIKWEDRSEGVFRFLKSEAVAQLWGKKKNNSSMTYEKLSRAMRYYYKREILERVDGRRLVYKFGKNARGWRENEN
# Method in brief: as §1
# [9] = biological target: SPIB (Homo sapiens, UniProt Q01892 1-262); conditions: protein: recombinant; tags: N-terminal GST; dsDNA, one strand shown
# Sequence of SPIB (Q01892 whole entry): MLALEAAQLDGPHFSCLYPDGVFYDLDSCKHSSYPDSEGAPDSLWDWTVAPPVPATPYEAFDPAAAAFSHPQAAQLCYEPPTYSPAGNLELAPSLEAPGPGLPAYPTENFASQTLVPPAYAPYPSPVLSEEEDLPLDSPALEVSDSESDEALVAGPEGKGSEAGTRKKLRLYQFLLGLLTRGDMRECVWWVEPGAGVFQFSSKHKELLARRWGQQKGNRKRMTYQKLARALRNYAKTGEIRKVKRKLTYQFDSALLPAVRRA
# Method in brief: as §1
# [10] = biological target: ETV1 (Homo sapiens, UniProt P50549 1-477); conditions: protein: recombinant; tags: N-terminal GST; dsDNA, one strand shown
# Sequence of ETV1 (P50549 whole entry): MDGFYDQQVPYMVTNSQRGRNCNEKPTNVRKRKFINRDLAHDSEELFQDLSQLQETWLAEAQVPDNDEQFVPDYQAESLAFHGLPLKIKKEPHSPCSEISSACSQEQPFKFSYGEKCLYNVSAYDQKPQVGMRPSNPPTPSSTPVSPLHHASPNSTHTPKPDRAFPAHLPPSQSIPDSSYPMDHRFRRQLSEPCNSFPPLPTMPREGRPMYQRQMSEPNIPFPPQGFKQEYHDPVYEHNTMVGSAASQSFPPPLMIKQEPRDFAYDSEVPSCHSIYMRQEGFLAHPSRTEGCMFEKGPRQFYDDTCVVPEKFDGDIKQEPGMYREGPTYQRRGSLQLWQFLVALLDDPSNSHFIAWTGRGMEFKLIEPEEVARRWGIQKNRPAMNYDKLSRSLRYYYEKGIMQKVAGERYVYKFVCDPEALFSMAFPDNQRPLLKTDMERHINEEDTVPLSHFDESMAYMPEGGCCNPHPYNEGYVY
# Method in brief: as §1
# [11] = biological target: T7, ERF (Homo sapiens, UniProt P50548 1-548); conditions: protein: recombinant; tags: N-terminal GST; dsDNA, one strand shown
# T7 sequence: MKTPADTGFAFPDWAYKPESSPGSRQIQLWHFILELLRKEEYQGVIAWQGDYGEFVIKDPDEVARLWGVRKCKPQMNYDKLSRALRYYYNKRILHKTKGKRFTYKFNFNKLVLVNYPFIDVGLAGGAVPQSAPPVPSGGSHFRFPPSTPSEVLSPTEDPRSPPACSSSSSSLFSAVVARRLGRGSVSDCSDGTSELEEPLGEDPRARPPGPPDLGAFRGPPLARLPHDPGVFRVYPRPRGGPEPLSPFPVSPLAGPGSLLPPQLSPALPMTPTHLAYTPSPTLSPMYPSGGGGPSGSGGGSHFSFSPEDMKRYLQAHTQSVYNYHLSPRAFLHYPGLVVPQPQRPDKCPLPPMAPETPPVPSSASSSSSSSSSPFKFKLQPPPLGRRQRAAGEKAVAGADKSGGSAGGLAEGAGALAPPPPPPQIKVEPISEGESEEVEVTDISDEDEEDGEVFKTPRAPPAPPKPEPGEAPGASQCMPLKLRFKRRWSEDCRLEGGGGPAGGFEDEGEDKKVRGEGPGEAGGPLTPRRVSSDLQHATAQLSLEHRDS
# Method in brief: as §1
# [12] = biological target: T8, ETV3L (Homo sapiens, UniProt Q6ZN32 1-361); conditions: protein: recombinant; tags: N-terminal GST; dsDNA, one strand shown
# T8 sequence: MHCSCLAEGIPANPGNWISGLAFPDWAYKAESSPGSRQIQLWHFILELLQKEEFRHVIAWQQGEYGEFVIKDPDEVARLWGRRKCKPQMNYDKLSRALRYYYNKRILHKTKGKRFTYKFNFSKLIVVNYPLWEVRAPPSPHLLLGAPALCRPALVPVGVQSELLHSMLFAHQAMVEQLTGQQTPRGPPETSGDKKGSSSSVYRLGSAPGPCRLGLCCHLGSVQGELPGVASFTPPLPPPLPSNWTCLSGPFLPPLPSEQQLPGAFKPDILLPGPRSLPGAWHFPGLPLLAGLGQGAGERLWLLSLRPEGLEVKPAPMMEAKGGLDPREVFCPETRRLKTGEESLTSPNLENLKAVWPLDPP
# Method in brief: as §1
# [13] = biological target: T9, ETS2 (Homo sapiens, UniProt P15036 1-469); conditions: protein: recombinant; tags: N-terminal GST; dsDNA, one strand shown
# T9 sequence: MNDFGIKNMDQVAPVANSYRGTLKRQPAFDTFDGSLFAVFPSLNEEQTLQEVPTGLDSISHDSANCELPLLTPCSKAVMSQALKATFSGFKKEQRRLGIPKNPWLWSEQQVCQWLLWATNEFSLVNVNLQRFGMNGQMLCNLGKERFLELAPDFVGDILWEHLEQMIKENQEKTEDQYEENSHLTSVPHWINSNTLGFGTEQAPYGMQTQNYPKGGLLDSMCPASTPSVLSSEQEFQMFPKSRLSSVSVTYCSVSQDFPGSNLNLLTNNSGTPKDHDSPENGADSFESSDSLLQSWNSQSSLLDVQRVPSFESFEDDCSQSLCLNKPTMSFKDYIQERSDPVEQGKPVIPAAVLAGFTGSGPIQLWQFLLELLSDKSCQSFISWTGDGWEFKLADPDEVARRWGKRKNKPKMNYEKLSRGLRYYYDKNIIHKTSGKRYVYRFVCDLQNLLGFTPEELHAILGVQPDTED
# Method in brief: as §1
# [14] = biological target: ETV6 (Homo sapiens, UniProt P41212 1-452); conditions: protein: recombinant; tags: N-terminal GST; dsDNA, one strand shown
# Sequence of ETV6 (P41212 whole entry): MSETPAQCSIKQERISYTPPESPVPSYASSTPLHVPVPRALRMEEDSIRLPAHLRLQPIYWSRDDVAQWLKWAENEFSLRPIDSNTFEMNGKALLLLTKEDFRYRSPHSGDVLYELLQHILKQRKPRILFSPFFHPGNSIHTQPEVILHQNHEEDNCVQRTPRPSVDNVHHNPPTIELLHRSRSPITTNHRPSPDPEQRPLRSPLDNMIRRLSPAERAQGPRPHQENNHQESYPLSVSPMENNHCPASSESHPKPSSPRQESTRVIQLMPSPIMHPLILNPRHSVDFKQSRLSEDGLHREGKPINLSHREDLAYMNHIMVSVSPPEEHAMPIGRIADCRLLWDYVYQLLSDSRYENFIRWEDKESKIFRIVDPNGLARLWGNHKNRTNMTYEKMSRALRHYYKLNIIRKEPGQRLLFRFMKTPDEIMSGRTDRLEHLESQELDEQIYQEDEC
# Method in brief: as §1
sequence,measurement,setting,value
GTATGT,binding signal,[1],"1.04 fold enrichment (6-mer frequency, TF over GST control)"
same,binding signal,[2],"1.03 fold enrichment (6-mer frequency, TF over GST control)"
same,binding signal,[3],"1 fold enrichment (6-mer frequency, TF over GST control)"
same,binding signal,[4],"1.02 fold enrichment (6-mer frequency, TF over GST control)"
AGAAGG,binding signal,[5],"1.28 fold enrichment (6-mer frequency, TF over GST control)"
CATAGA,binding signal,[5],"1.15 fold enrichment (6-mer frequency, TF over GST control)"
GTCTAG,binding signal,[5],"1.48 fold enrichment (6-mer frequency, TF over GST control)"
GCATCT,binding signal,[1],"1.03 fold enrichment (6-mer frequency, TF over GST control)"
same,binding signal,[6],"1.02 fold enrichment (6-mer frequency, TF over GST control)"
same,binding signal,[7],"1.03 fold enrichment (6-mer frequency, TF over GST control)"
same,binding signal,[2],"1.02 fold enrichment (6-mer frequency, TF over GST control)"
same,binding signal,[8],"1.06 fold enrichment (6-mer frequency, TF over GST control)"
same,binding signal,[9],"1.02 fold enrichment (6-mer frequency, TF over GST control)"
same,binding signal,[4],"1 fold enrichment (6-mer frequency, TF over GST control)"
same,binding signal,[10],"1.09 fold enrichment (6-mer frequency, TF over GST control)"
same,binding signal,[11],"1.04 fold enrichment (6-mer frequency, TF over GST control)"
same,binding signal,[12],"1.05 fold enrichment (6-mer frequency, TF over GST control)"
same,binding signal,[13],"1.04 fold enrichment (6-mer frequency, TF over GST control)"
same,binding signal,[14],"1.01 fold enrichment (6-mer frequency, TF over GST control)"
